Reference: PubChem BioAssay (EPA / NIEHS)
The source holds several records for some structures; these can differ, active in one and inactive in another. Calls of active or inactive are those of the source. Rule for the calls: active = hit-call score of the fitted dose curve at least 0.9, where 1 is the maximum; inactive = score below 0.9.

read-out: Monokine induced gamma interferon (MIG), CXCL9 (gene 4283); assay: BSK_BE3C_MIG: BioMAP Diversity Plus: BE3C Assay for Monokine induced gamma interferon (MIG) Biomarker Activity (AID 2283035); conditions: primary human bronchial epithelial cells; actives raise or lower the signal
Experimental: BSK_BE3C is a cell-based, multiplexed-readout assay that uses bronchial epithelial cell, a human lung primary cell, with measurements taken at 24 hours after chemical dosing in a 96-well plate.BSK_BE3C_MIG is an assay component measured in the BSK_BE3C assay. It measures MIG antibody related to regulation of gene expression using ELISA technology.Data from the assay component BSK_BE3C_MIG was analyzed into 1 assay endpoint. This assay endpoint, BSK_BE3C_MIG, was analyzed with bidirectional fitting relative to DMSO as the negative control and baseline of activity. Using a type of binding reporter, gain or loss-of-signal activity can be used to understand changes in the signaling as they relate to the gene CXCL9. Furthermore, this assay endpoint can be referred to as a primary readout, because this assay has produced multiple assay endpoints where this one serves a signaling function. To generalize the intended target to other relatable targets, this assay endpoint is annotated to the cytokine intended target family, where the subfamily is chemotactic factor.
The levels of cell surface (or secreted, indicated by the prefix "s") biomarker endpoints were measured by ELISA. Overt cytotoxicity to cells in confluent adherent cultures (all systems other than the BT system) was assessed by measuring total protein levels using sulforhodamine B (SRB) staining in parallel cultures at the time of biomarker measurements, indicated as SRB endpoints. For proliferation assays for adherent cell types, individual cell types are cultured at sub-confluence and relative cell numbers quantified by SRB staining at time points optimized for each system (48 h: 3C and CASM3C systems; 72 h: BT and HDF3CGF systems; 96 h: SAg system). SRB was performed by staining cells with 0.1% SRB after fixation with 10% TCA and reading wells at 560 nm.Viability and proliferation of PBMC (T cells) was quantified by Alamar Blue reduction for the SAg and BT systems. For PBMC viability (referred to as PBMC Cytotoxicity within the assay endpoint names), cells were plated (75,000/well in a 96-well plate) and then chemical samples added for 1 h before addition of activators, SEB and TSST-1 (20 ng/mL final concentration each). Cells were incubated for 90 h. Then, Alamar Blue (20 uL/well) (Invitrogen, Cat DAL1100) was added for 6 h, and the plates were read with a fluorescence microplate reader at 546/580 nm (excitation/emission). For PBMC proliferation, cells were plated and activated as above but incubated for only 16 h prior to addition of Alamar Blue. Plates were read after 6 h.

Structure (SMILES)	outcome	AC50
COP(=S)(OC)Oc1ccc([N+](=O)[O-])cc1	inactive	
Cc1[nH]c(=O)n(C(C)(C)C)c(=O)c1Cl	inactive	
COc1nn(CSP(=S)(OC)OC)c(=O)s1	inactive	
CCC(C)Nc1c([N+](=O)[O-])cc(C(C)(C)C)cc1[N+](=O)[O-] (stereo not given)	inactive	
N#Cc1c(Cl)c(Cl)c(Cl)c(C#N)c1Cl		3.01 µM (active)
CC1(C)C(C=C(Cl)Cl)C1C(=O)OC(C#N)c1ccc(F)c(Oc2ccccc2)c1 (stereo not given)	inactive	
O=S(=O)(O)C(F)(F)C(F)(F)C(F)(F)C(F)(F)C(F)(F)C(F)(F)C(F)(F)C(F)(F)F	inactive	43.3 µM (active) [middle of 4 runs]
CCN(CC)C(=O)SCc1ccc(Cl)cc1	inactive	
O=C(NC(=O)c1c(F)cccc1F)Nc1ccc(OC(F)(F)C(F)OC(F)(F)F)c(Cl)c1 (stereo not given)	inactive	
CNC(=O)/C=C(\C)OP(=O)(OC)OC	inactive	
O=C1c2ccccc2C(=O)N1SC(Cl)(Cl)Cl		35.7 µM (active)
C[C@H]1[C@H](c2ccc(Cl)cc2)SC(=O)N1C(=O)NC1CCCCC1	inactive	
COC(=O)c1ccccc1CS(=O)(=O)NC(=O)Nc1nc(OC)cc(OC)n1	inactive	
CN1CSC(=S)N(C)C1	inactive	
O=C(O)COc1ccc(Cl)cc1Cl	inactive	
C#CCN1C(=O)COc2cc(F)c(N3C(=O)C4=C(CCCC4)C3=O)cc21	inactive	
CC(C)N(C(=O)COc1nnc(C(F)(F)F)s1)c1ccc(F)cc1	inactive	
OCCOc1ccccc1	inactive	
CNC(=O)Oc1cccc(N=CN(C)C)c1	inactive	
CC(C)(C)C(O)C(Oc1ccc(Cl)cc1)n1cncn1 (stereo not given)	inactive	

Structure (SMILES)	outcome	AC50
CC(C)OC(=O)Nc1cccc(Cl)c1	inactive	
CCC(C)(NC(=O)c1cc(Cl)c(C)c(Cl)c1)C(=O)CCl (stereo not given)		32.8 µM (active)
O=C(O)C(F)(F)C(F)(F)C(F)(F)C(F)(F)C(F)(F)C(F)(F)C(F)(F)F	inactive	
CCOc1nc(NC)nc(NC(=O)NS(=O)(=O)c2ccccc2C(=O)OC)n1	inactive	
N#CN	inactive	
CNC(=O)CSP(=S)(OC)OC	inactive	
Oc1ccc(Cl)cc1Cc1ccccc1		37.3 µM (active) [middle of 7 runs]
O=[N+]([O-])c1c(Cl)c(Cl)c(Cl)c(Cl)c1Cl	inactive	
CCc1ccc(C(=O)NN(C(=O)c2cc(C)cc(C)c2)C(C)(C)C)cc1	inactive	
O=C(O)CCCOc1ccc(Cl)cc1Cl	inactive	
COC(=O)c1ccccc1S(=O)(=O)NC(=O)Nc1nc(C)nc(OC)n1	inactive	
ClC1C(Cl)C(Cl)C(Cl)C(Cl)C1Cl (stereo not given)	inactive	
CCOC1Oc2ccc(OS(C)(=O)=O)cc2C1(C)C (stereo not given)	inactive	
Cc1cc(C)nc(NC(=O)NS(=O)(=O)c2ccccc2C(=O)OC2COC2)n1	inactive	
COC(=O)c1ccccc1S(=O)(=O)NC(=O)N(C)c1nc(C)nc(OC)n1	inactive	
CCOCN(C(=O)CCl)c1c(C)cccc1CC	inactive	
COc1cc(OC)nc(NC(=O)NS(=O)(=O)c2cc(NC=O)ccc2C(=O)N(C)C)n1	inactive	
CC1(c2ccc(Oc3ccccc3)cc2)OC(=O)N(Nc2ccccc2)C1=O (stereo not given)	inactive	
CCCN(CCOc1c(Cl)cc(Cl)cc1Cl)C(=O)n1ccnc1	inactive	
